From PubChem BioAssay
ssDAF-12 act: activates DAF-12 receptor from parasite S. stercoralis | activation, % at 6.8 µM | HEK293 ssDAF-12/GRIP1 lit1-tk-luc reporter, luminescence; % of 3 µM dafachronic acid response | 1% of 370,000 active;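 active means activation above the mean over all tested compounds plus 3 SD, cut at about 0.9% in these data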;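 further: 0% = DMSO-only wells and 100% = 3 µM delta7-dafachronic acid wells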
hgDAF12 agonist: agonists of H. glycines DAF-12 nuclear receptor; HEK293 GAL4-hgDAF12 UAS-luciferase reporter, agonist luminescence; normalized to butyrate control; activation, % at 6.8 µM; 1.8% of 370,000 active;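 active means activation above a cutoff set at the mean of all screened compounds plus 3 SD, cut at about 10% in these data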;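 further: 0% = DMSO wells and 100% = sodium butyrate wells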
DAX1 inh-1: inhibitors of DAX1 repression of SF-1 activated StAR promoter | HEK293T StAR-luciferase reporter, SF-1/DAX-1 repression relief | inhibition, % at 6.8 µM | 1.1% of 370,000 active | AID 652010;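 active means inhibition above the mean over all tested compounds plus 3 SD, cut at about 3.6% in these data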;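 further: 0% = DAX-1 cells with DMSO and 100% = cells lacking DAX-1 with DMSO; higher inhibition means more luminescence from relief of DAX-1 repression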
DAX1 inh-2: inhibitors of human orphan nuclear receptor DAX1 (NR0B1) | AID 504766 | 0.99% of 340,000 active | HEK293 Gal4-DAX1 luciferase reporter, luminescence | inhibition, % at 6.75 µM | P51843;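 active means inhibition above the mean over all tested compounds plus 3 SD, cut at about 4.2% in these data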;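 further: 0% = DAX1-transfected cells with DMSO and 100% = empty-vector control cells with DMSO; inhibition shows as a rise in luminescence from relieved DAX1 repression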
Target sequence (P51843 207-470 limits assumed): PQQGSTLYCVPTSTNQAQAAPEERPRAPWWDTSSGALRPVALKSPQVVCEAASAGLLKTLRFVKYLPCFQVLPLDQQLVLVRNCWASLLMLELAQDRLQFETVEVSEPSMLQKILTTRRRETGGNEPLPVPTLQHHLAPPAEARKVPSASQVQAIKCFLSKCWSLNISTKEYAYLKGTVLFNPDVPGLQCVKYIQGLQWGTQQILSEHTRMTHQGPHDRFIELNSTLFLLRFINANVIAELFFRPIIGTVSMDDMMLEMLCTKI
hcDAF-12 act: H. contortus DAF-12 activation, primary screen; HEK293 hcDAF-12 lit1-tk-luc reporter, luminescence; 0% DMSO, 100% Δ7-dafachronic acid; activation, % at 6.8 µM; 1.4% of 370,000 active; AID 652067;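 active means activation above the mean of all tested compounds plus 3 SD, cut at about 5.5% in these data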;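 further: 100% = response to 3 µM Δ7-dafachronic acid high control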
An asterisk follows results filed as active; / = no result shown. Hits are enriched below; roughly 4.1% of the tested compounds scored in any of these assays.

SMILES | ssDAF-12 act | hgDAF12 agonist | DAX1 inh-1 | DAX1 inh-2 | hcDAF-12 act
COc1ccc(C(C(=O)NC(C)(C)C)n2c(=O)c(-c3ccco3)nc3ccccc32)cc1 (configuration not stated) | 1.5* | 2.3 | -1.3 | / | 0.6
O=C(Nc1cccc(Cl)c1)Nc1cccc(Cl)c1 | -0.9 | 5.3 | 0.3 | 0.1 | -0.3
CC1=Nc2cc([N+](=O)[O-])ccc2NC(C)(C)C1 | -1.5 | 11.9* | 0.4 | 4.8* | 1.6
CC(=O)c1ccc(N2CCN(S(=O)(=O)c3cc4[nH]c(=O)c(=O)[nH]c4cc3C)CC2)cc1 | -0.9 | 10.8* | 1.2 | 0.1 | -1.6
CCCCCNC(=O)C(c1ccc(-c2ccccc2)cc1)n1c(=O)c(-c2cc3ccccc3[nH]2)nc2ccccc21 (configuration not stated) | 1.2* | 6.0 | 1.7 | / | 6.0*
CCCC(=O)OCC(=O)Nc1ccc(N=Nc2ccccc2)cc1 | -0.2 | 11.3* | 2.5 | 3.2 | 5.7*
COc1cc(OC)cc(C(=O)Nc2ccc([N+](=O)[O-])cn2)c1 | -1.3 | 0.3 | 0.2 | -1.1 | -2.2
CC(=O)Nc1ccc(N/C=C/C(=O)c2ccccc2)cc1 | -0.4 | 6.3 | 1.1 | 1.8 | 0.6
COc1ccccc1N1CCN(S(=O)(=O)c2cc(C(F)(F)F)cc(C(F)(F)F)c2)CC1 | -1.2 | 2.7 | 0.1 | 7.7* | -1.6
COc1ccc(S(=O)(=O)CCC(=O)NC2CCCCC2)cc1 | -0.2 | -0.8 | -0.6 | 0.3 | 0.7
Cc1cccnc1NC(N)=S | -0.9 | 1.8 | -0.3 | 1.2 | 0.1
O=[N+]([O-])c1ccc(CN2[C@H](COCc3ccccc3)C=CS2(=O)=O)cc1 | -0.9 | 0.8 | -0.8 | / | -1.5
O=C(NC(=S)NCc1nc2ccccc2[nH]1)c1ccc(F)cc1 | 0.4 | 10.5* | 1.3 | 0.1 | 2.5
O=C(C1CCC(C(=O)N2CCc3ccccc32)CC1)N1CCc2ccccc21 (configuration not stated) | -1.1 | -0.1 | -0.3 | 1.1 | -0.1
Cc1ccc(O)c(C(=O)CC(=O)c2ccc(Cl)cc2)c1 | -0.2 | 10.7* | 2.4 | 1.9 | 4.9
Cc1sc2nc(COC(=O)CNC(=O)c3cc(F)ccc3F)[nH]c(=O)c2c1C | 0.8 | -0.1 | -0.9 | / | 0.8
COc1ccc(-c2cc3ccccc3oc2=O)cc1NC(=O)c1ccc(Br)o1 | 0.0 | 5.7 | 0.2 | 2.9 | 3.4
Cc1c(C#N)c(O)n(CCO)c(=O)c1N=Nc1ccccc1 | -1.5 | -4.5 | -0.6 | 4.4* | -1.4
CC(C)c1ccc2oc(-c3ccc(NC(=O)c4ncn[nH]4)cc3)nc2c1 | -0.5 | 7.2 | 4.0* | -0.4 | 0.8
CNC(=O)c1cc2c(cn1)[nH]c1ccccc12 | -0.1 | 6.2 | 3.7* | 0.6 | 1.4
Cc1nc(-c2ccc(NC(=O)C3CCCCC3)cc2)cs1 | -0.1 | 10.4 | 1.7 | 2.1 | 1.9
CCOC(=O)Nc1nc2ccccc2s1 | -0.2 | 11.0* | 2.9 | 2.5 | 3.5
CC(=O)N1CCN(c2ccc(N3CCN(C(C)=O)[C@@H](C)C3)c(C)c2)[C@@H](C)C1 | -1.1 | 1.0 | -1.7 | / | -1.9
Cc1cc(C)nc(NS(=O)(=O)c2ccc(NC(=O)c3ccc(O)cc3O)cc2)n1 | 0.2 | 0.5 | 0.0 | 0.8 | 5.7*
CCOc1ccc(/C=N/n2c(-c3ccccc3)n[nH]c2=S)cc1 | -0.7 | -0.1 | -0.2 | 5.8* | -1.8
SMILES | ssDAF-12 act | hgDAF12 agonist | DAX1 inh-1 | DAX1 inh-2 | hcDAF-12 act
CC(C)(C)OC(=O)NC1CCN(c2nc(-c3ccc(Br)cc3)cs2)CC1 | -2.2 | -2.1 | / | / | -4.1
COc1ccc(C=C2Cc3ccccc3C2=O)cc1 | 0.1 | 11.5* | 1.3 | / | 0.8
CCC(=O)N/C(N)=N/c1nc2ccccc2o1 | -0.9 | 6.7 | 1.8 | 5.4* | 2.1
Cc1cccnc1NC(=O)c1ccc(NS(=O)(=O)c2ccc3[nH]c(=O)[nH]c3c2)cc1 | -0.8 | 2.4 | 0.1 | 1.1 | 4.1
C=CCOC(=O)N[C@H](c1ccc(-c2ccccc2)cc1)[C@H](C)/C=C/CC(=O)OC | -1.8 | 1.6 | -0.6 | / | -1.5
COCCCNC(=O)C[C@H]1C[C@@]2(C(=O)OC)C(=C[C@H](C3CCCC3)O[C@@H]2C)N(CCc2ccc(OC)c(OC)c2)C1=O | -1.1 | 1.8 | -0.6 | / | -2.3
NC(=O)NN=C(C1CC1)C1CC1 | -0.8 | 1.6 | -0.3 | 4.9* | -0.5
FC(F)(F)Oc1cccc(Cn2ccc3ccc(-c4ccc5ccn(Cc6cccc(OC(F)(F)F)c6)c5c4)cc32)c1 | -0.8 | -3.4 | -0.1 | / | -0.3
C[C@@H]1CCN(C2CC2)S(=O)(=O)c2ccc(N3CC[C@@H](O)C3)cc2O1 | -0.4 | -0.3 | -0.9 | / | -2.3
NS(=O)(=O)c1ccc(CNC(=S)NC2CCCC2)cc1 | -1.6 | -1.6 | -0.2 | 4.5* | -1.5
